High-throughput results (PubChem)
MARV entry inh: Marburg virus entry inhibition; Marburg virus pseudotyped entry inhibition, cell reporter; Potency, µM (titrated, usually from 37.8 µM), inactives show top-dose activity change, negative = inhibition, actives largely listed as inhibitors; actives 1.8% (n = 300,000); calls by dose curve; tested in HEK293 cells; also: potency is read from the fitted curve at half-maximal effect
HCMV antiviral: blocks human cytomegalovirus replication. HFF cells, HCMV-luciferase reporter, 72 h; hits give low values. activity change, negative = inhibition, % at 57.5 µM. actives 4.5% (n = 410,000). AID 1259415; in the data active = activity change below about -60%; inconclusive = no clear call, values can overlap the other calls; inactive = above about -39%
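HFF cells seeded 16 h at 37C, treated with compounds, infected with luciferase-reporter HCMV at MOI 1 PFU/cell; luciferase read at 72 h post infection, normalized to buffer-only and Salinomycin controls.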
Lassa entry inh: inhibitors of Lassa virus binding or cell entry; Lassa virus pseudotype entry inhibition, cell reporter; Potency, µM (top dose mostly 37.9 µM), without a hit: top-dose activity change, negative = inhibition, actives largely listed as inhibitors; actives 1.2% (n = 300,000); AID 540256; calls by dose curve; tested in HEK293 cells; also: potency is read from the fitted curve at half-maximal effect; nearly all actives have a fitted effect of over 50% in size
FMDV antiviral: foot and mouth disease virus antiviral activity | actives 1.2% (n = 410,000) | FMDV antiviral cell-based qHTS | AID 1159524 | Potency, µM (titrated, usually from 57.9 µM), for inactives: at the highest dose activity change, negative = inhibition, actives largely listed as inhibitors; calls by dose curve; tested in HEK293T cells; also: read-out not given here; potency is read from the fitted curve at half-maximal effect; nearly all actives have a fitted effect of over 45% in size
* = called active by the depositor; [ ] = dose if it differs, or a comment. This is a sample that favours compounds with a hit; in the whole collection about 6.2% have one here. % is scaled to controls: 0 for no effect and ±100 for the full control effect.

Screening CCN(CC)c1ccc(/C=N/NC(=O)c2ccoc2C)c(O)c1 returned HCMV antiviral -100* and FMDV antiviral -16%.
`Cc1ccc(NC(=O)CCCn2nc(C)c3sc4ccccc4c3c2=O)c(Cl)c1` gave MARV entry inh inconclusive, HCMV antiviral 8, Lassa entry inh 14%[46.1 µM] and FMDV antiviral 0%.
For COc1ccc(NC(=O)c2cc(-c3ccncc3)nc3ccccc23)c(OC)c1 the results were MARV entry inh 5.6µM*, HCMV antiviral -6, Lassa entry inh inconclusive and FMDV antiviral -19%.
c1ccc(-n2nnnc2CN2CCOCC2)cc1 was read as HCMV antiviral -68* and FMDV antiviral -15%.
`CC(=O)N1c2ccc(S(=O)(=O)NCC3CCC(C(=O)Nc4ccc(F)cc4)CC3)cc2CC1C` (stereo unspecified) gave HCMV antiviral -26, Lassa entry inh inconclusive and FMDV antiviral 35µM*.
For O=C(COc1ccccc1)Nc1ccc(S(=O)(=O)NCc2ccco2)cc1 the results were MARV entry inh inconclusive, HCMV antiviral 9, Lassa entry inh 23µM* and FMDV antiviral 38%.
CCC1CCCCN1CCCNC(=O)c1ccc2c(c1)N(Cc1ccccc1)C(=O)c1ccccc1S2(=O)=O (stereo unspecified) was read as MARV entry inh inconclusive, HCMV antiviral inconclusive, Lassa entry inh -22%[46.1 µM] and FMDV antiviral 4%.
`Cc1cc(C(=O)OCC(=O)Nc2ccccc2)c(C)o1` gave MARV entry inh 2%[46.1 µM], HCMV antiviral -12, Lassa entry inh 2%[46.1 µM] and FMDV antiviral 14%.
Screening CCOc1ncccc1C(=O)OCc1ccc(C#N)cc1 returned MARV entry inh 18%, HCMV antiviral 11, Lassa entry inh 14% and FMDV antiviral -9%.
For Cc1nc(C(=O)NNC(=O)c2ccc(C(F)(F)F)cc2)cs1 the results were MARV entry inh inconclusive, HCMV antiviral -89*, Lassa entry inh -17% and FMDV antiviral 38%.
`NC(=O)C1CCN(C(=O)c2cccc(S(=O)(=O)N3CCCC3)c2)CC1` gave MARV entry inh 2%, HCMV antiviral -2, Lassa entry inh 0%[46.1 µM] and FMDV antiviral 8%.
For COc1ccc(SCCc2nnc(-c3ccccc3)o2)cc1 the results were HCMV antiviral -98* and FMDV antiviral -1%.
Brc1cc2c(cc1CN1CCN(c3ccccc3)CC1)OCCO2 was read as MARV entry inh inconclusive, HCMV antiviral 27, Lassa entry inh inconclusive and FMDV antiviral -28%.
Screening Cc1cc(NC(=O)CC(C)C)c(=O)n(Cc2c(F)cccc2Cl)c1 returned HCMV antiviral -31 and FMDV antiviral -21%.
Screening CCC(=O)Nc1ccc(NC(=O)CSc2nnnn2-c2ccc(OC)cc2)cc1 returned HCMV antiviral -27 and FMDV antiviral 1%.
O=C(NCC(c1ccco1)N1CCc2ccccc2C1)c1ccc([N+](=O)[O-])cc1 (stereo unspecified) was read as MARV entry inh -13%, Lassa entry inh 0% and FMDV antiviral -4%.
For N#Cc1cccc(-c2nccc(NCc3cccs3)n2)c1 the results were FMDV antiviral 20%.
COc1ccc(-n2c(=S)[nH]c3cc(C(=O)Nc4ccc(C)c(F)c4)ccc3c2=O)c(OC)c1 was read as MARV entry inh inconclusive, HCMV antiviral -76*, Lassa entry inh inconclusive and FMDV antiviral -17%.
Cc1ccc(C)c(NC2=CC(=O)CC(C)(C)C2)c1C#N was read as MARV entry inh 6%, HCMV antiviral -11, Lassa entry inh 2% and FMDV antiviral -25%.
Screening O=C1NC2(CCCCC2)C(=O)N1Cc1cccc(C(F)(F)F)c1 returned MARV entry inh 1%, HCMV antiviral -103*, Lassa entry inh -8% and FMDV antiviral -7%.
CCC(C)n1c(=N)c(C(=O)NCc2ccccc2)cc2c(=O)n3cc(C)ccc3nc21 (stereo unspecified) was read as MARV entry inh 1%[46.1 µM], HCMV antiviral -73*, Lassa entry inh 1%[46.1 µM] and FMDV antiviral -11%.
For CCc1ccccc1NC(=O)c1ccc(F)c(S(=O)(=O)N2CCN(c3cccc(Cl)c3)CC2)c1 the results were HCMV antiviral -35, Lassa entry inh 20%[46.1 µM] and FMDV antiviral inconclusive.
Screening Cc1nc2c3cc(F)ccc3n(Cc3ccccc3F)c2s1 returned MARV entry inh inconclusive, HCMV antiviral 18, Lassa entry inh -16% and FMDV antiviral 0%.
`CCNC(=S)NNC(=O)c1ccc(S(=O)(=O)NCc2ccco2)cc1` gave MARV entry inh inconclusive, HCMV antiviral -100*, Lassa entry inh -8% and FMDV antiviral 15%.
COC(=O)Cc1c(C(=O)OC)nnn1-c1cccc(C(F)(F)F)c1 was read as MARV entry inh 20%[46.1 µM], HCMV antiviral 2, Lassa entry inh -19% and FMDV antiviral -19%.
